Where “and” joins values, the source holds several entries; their conditions need not be identical. Equal entries are not always repeated. The campaign covered roughly 5,500 compounds. About 2,000 (36%) were called active. About 18% were inconclusive and are not listed. No stated cut-off is given here; in the data, active means normalized growth mostly below about 0.91 (no sharp cut-off); inconclusive means no clear call, values can overlap the other calls; inactive means mostly above about 0.92. The list shows a part of the results.
Experiment: chemical genetic growth profiling, strain panel (AID 1159580);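 further: tested at 20 µM; growth read once vehicle control cultures reached saturation at 30 °C; 1 = growth at the plate median or of vehicle wells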
Settings: S. cerevisiae deletion strains, growth OD

Measured: normalized growth

COc1ccc2c(c1)c(CC(=O)O)c(C)n2C(=O)c1ccc(Cl)cc1
inactive: locus YAL013W, strain DEP1, stronger effect = lower value 1.01 | locus YAL021C, strain ccr4, stronger effect = lower value 0.987 | locus YAL026C, strain drs2, stronger effect = lower value 0.974 | locus YAL030W, strain snc1, stronger effect = lower value 0.988 | locus YAL040C, strain CLN3, stronger effect = lower value 0.997 | locus YBL061C, strain skt5, stronger effect = lower value 0.959 | locus YBR009C, strain hhf1, stronger effect = lower value 0.931 | locus YBR021W, strain FUR4, stronger effect = lower value 1 | locus YBR023C, strain chs3, stronger effect = lower value 0.969 | locus YBR171W, strain sec66, stronger effect = lower value 0.967 | locus YBR229C, strain ROT2, stronger effect = lower value 1 | locus YBR231C, strain swc5, stronger effect = lower value 0.972 | locus YBR279W, strain paf1, stronger effect = lower value 0.988 | locus YCL011C, strain gbp2, stronger effect = lower value 0.921 | locus YCL016C, strain dcc1, stronger effect = lower value 0.919 | locus YCL029C, strain bik1, stronger effect = lower value 0.988 | locus YCL061C, strain MRC1 (second series), stronger effect = lower value 1.01 | locus YCL061C, strain MRC1, stronger effect = lower value 0.96 | locus YCL069W, strain vba3, stronger effect = lower value 0.986 | locus YCR088W, strain abp1, stronger effect = lower value 0.99 | locus YDL005C, strain med2, stronger effect = lower value 0.973 | locus YDL035C, strain GPR1, stronger effect = lower value 1.02 | locus YDL040C, strain nat1, stronger effect = lower value 0.991 | locus YDL074C, strain BRE1, stronger effect = lower value 1.02 | locus YDL101C, strain DUN1, stronger effect = lower value 1.01 | locus YDL185W, strain tfp1, stronger effect = lower value 0.973 | locus YDL192W, strain arf1, stronger effect = lower value 0.998 | locus YDR001C, strain nth1, stronger effect = lower value 0.978 | locus YDR069C, strain doa4, stronger effect = lower value 1.01 | locus YDR101C, strain arx1, stronger effect = lower value 1.02 | locus YDR137W, strain rgp1, stronger effect = lower value 0.95 | locus YDR159W, strain sac3, stronger effect = lower value 1.01 | locus YDR162C, strain NBP2, stronger effect = lower value 0.995 | locus YDR195W, strain ref2 1.02 | locus YDR297W, strain sur2, stronger effect = lower value 1.01 | locus YDR318W, strain mcm21, stronger effect = lower value 0.979 | locus YDR334W, strain swr1, stronger effect = lower value 0.981 | locus YDR335W, strain msn5, stronger effect = lower value 0.991 | locus YDR363W, strain ESC2, stronger effect = lower value 0.996 | locus YDR388W, stronger effect = lower value 0.982 | locus YDR392W, strain spt3, stronger effect = lower value 0.885 | locus YDR502C, strain sam2, stronger effect = lower value 0.981 | locus YEL003W, strain gim4, stronger effect = lower value 1 | locus YEL037C, strain rad23, stronger effect = lower value 0.961 | locus YEL061C, strain CIN8 (second series), stronger effect = lower value 0.979 | locus YEL061C, strain CIN8, stronger effect = lower value 1 | locus YER002W, strain NOP16, stronger effect = lower value 1.02 | locus YER015W, strain faa2, stronger effect = lower value 0.976 | locus YER016W, strain bim1, stronger effect = lower value 0.989 | locus YER110C, stronger effect = lower value 0.986 | locus YER111C, strain swi4, stronger effect = lower value 0.98 | locus YER155C, strain BEM2 (second series), stronger effect = lower value 0.874 | locus YER155C, strain BEM2, stronger effect = lower value 0.989 | locus YER167W, strain BCK2, stronger effect = lower value 0.995 | locus YFR010W, strain ubp6, stronger effect = lower value 0.975 | locus YGL078C, strain dbp3, stronger effect = lower value 0.978 | locus YGL086W, strain mad1, stronger effect = lower value 0.995 | locus YGL167C, strain pmr1, stronger effect = lower value 0.983 | locus YGL173C, strain kem1, stronger effect = lower value 0.985 | locus YGL227W, strain vid30, stronger effect = lower value 0.976 | locus YGL240W, strain doc1, stronger effect = lower value 1.01 | locus YGL248W, strain PDE1, stronger effect = lower value 1.01 | locus YGL253W, strain hxk2, stronger effect = lower value 0.993 | locus YGR135W, strain pre9, stronger effect = lower value 0.963 | locus YGR252W, strain gcn5, stronger effect = lower value 0.94 | locus YHR013C, strain ard1, stronger effect = lower value 0.968 | locus YHR027C, strain rpn1, stronger effect = lower value 0.981 | locus YHR030C, strain SLT2, stronger effect = lower value 1.01 and 0.952 | locus YHR079C, strain IRE1 (second series), stronger effect = lower value 0.987 | locus YHR079C, strain IRE1, stronger effect = lower value 0.96 | locus YHR094C, strain hxt1, stronger effect = lower value 0.975 | locus YHR129C, strain ARP1, stronger effect = lower value 1.01 | locus YHR142W, strain chs7, stronger effect = lower value 0.912 | locus YHR200W, strain rpn10, stronger effect = lower value 0.99 | locus YIL066C, strain RNR3, stronger effect = lower value 1 | locus YIL073C, strain SPO22, stronger effect = lower value 0.987 | locus YIL125W, strain kgd1, stronger effect = lower value 0.945 | locus YIR030C, strain dcg1, stronger effect = lower value 0.986 | locus YJL092W, strain hpr5, stronger effect = lower value 0.92 | locus YJL095W, strain BCK1 (second series), stronger effect = lower value 0.996 | locus YJL095W, strain BCK1, stronger effect = lower value 1 and 0.969 | locus YJL115W, strain asf1, stronger effect = lower value 0.969 | locus YJL129C, strain trk1, stronger effect = lower value 0.909 | locus YJL134W, strain LCB3, stronger effect = lower value 0.997 | locus YJL154C, strain vps35, stronger effect = lower value 0.989 | locus YJL164C, strain tpk1, stronger effect = lower value 0.976 | locus YJL166W, strain qcr8, stronger effect = lower value 0.977 | locus YJL168C, strain set2, stronger effect = lower value 0.979 | locus YJL187C, strain SWE1 (second series), stronger effect = lower value 1 | locus YJL187C, strain SWE1, stronger effect = lower value 0.991 | locus YJR043C, strain POL32, stronger effect = lower value 1.02 | locus YJR066W, strain TOR1, stronger effect = lower value 0.911
